Article PMC4336329 (PLoS ONE, 2015)
Out of some 310,000 compounds screened, about 14,000 (4.5%) showed an effect of 50% or more. The effect is printed as a negative number. The sample holds strong results, similar compounds and a random draw of the others, so the mix is not that of the screen.

What follows are compounds tested against human ether-à-go-go-related gene (hERG) potassium channel (human, UniProt Q12809) (assay: primary screen, population patch clamp on CHO cells stably expressing hERG; higher = less effect of the substance).
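Further: peak tail current of the secondary pulse compared with the same well before compound.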

human ether-à-go-go-related gene (hERG) potassium channel, sequence (Q12809 whole entry, looked up): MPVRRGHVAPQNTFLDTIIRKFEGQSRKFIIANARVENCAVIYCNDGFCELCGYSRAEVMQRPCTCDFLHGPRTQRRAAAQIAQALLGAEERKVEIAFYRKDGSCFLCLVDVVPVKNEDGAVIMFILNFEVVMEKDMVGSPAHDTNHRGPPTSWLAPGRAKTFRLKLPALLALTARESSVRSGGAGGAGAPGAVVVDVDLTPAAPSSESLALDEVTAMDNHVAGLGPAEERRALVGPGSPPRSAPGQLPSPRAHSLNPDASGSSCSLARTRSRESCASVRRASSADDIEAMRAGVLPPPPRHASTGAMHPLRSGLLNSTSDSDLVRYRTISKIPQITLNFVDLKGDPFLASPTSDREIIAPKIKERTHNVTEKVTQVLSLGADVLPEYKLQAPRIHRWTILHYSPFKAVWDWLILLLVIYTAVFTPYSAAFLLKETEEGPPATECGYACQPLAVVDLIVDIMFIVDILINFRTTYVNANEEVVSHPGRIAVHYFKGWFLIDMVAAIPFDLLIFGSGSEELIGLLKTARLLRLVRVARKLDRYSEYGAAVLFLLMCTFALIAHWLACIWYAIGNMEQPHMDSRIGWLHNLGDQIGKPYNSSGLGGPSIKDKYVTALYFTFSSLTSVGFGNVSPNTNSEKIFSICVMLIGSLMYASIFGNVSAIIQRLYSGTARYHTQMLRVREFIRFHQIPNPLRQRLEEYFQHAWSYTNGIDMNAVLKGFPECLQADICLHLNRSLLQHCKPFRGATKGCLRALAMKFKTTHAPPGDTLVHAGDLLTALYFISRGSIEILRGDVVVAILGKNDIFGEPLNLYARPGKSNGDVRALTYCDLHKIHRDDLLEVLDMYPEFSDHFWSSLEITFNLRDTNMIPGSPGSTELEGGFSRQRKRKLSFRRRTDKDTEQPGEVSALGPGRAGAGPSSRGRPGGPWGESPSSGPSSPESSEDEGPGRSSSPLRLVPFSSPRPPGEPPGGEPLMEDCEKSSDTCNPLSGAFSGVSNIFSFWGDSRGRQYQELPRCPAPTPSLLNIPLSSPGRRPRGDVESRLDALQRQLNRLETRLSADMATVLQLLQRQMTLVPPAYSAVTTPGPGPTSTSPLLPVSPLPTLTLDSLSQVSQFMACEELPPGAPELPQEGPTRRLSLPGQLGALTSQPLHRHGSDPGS

Row | Compound | hERG current change (%, negative = inhibition) at 10uM [%]
1 | COc1ccc(CCNC(=O)C2CCCN2C(=O)Nc2cccc(C(C)=O)c2)cc1OC (centres unmarked) | -3.26
2 | CN(C)CC1CCCCC1OC(=O)c1ccc(Cl)cc1 (centres unmarked) | -28.5
3 | Cc1ccc2c(CSc3nnnn3C)cc(=O)oc2c1 | -42.4
4 | CCOc1ccc(S(=O)(=O)N(CC)CC)cc1NC(=O)CSCc1c(C)noc1C | -67.2
5 | Cc1cc(Cc2ccc([N+](=O)[O-])cc2)c(C)cn1 | -57.8
6 | CCC1=Nc2cc(C(=O)NCCN3CCCC3)ccc2Sc2ccccc21 | -52.1
7 | CC(=O)Nc1nc(SCc2ccc(Cl)cc2Cl)n[nH]1 | 16.4
8 | Cc1ccc(C(=O)NC2CC3CCCC(C2)N3Cc2ccccc2)cc1 (centres unmarked) | -40.4
9 | COc1ccc(C(=O)Nc2ccc(S(=O)(=O)N3CCCCC3)cc2)cc1OC | -9.83
10 | O=C(c1ccccc1)c1ccc(OCC(O)CN2CCCC2)cc1 (centres unmarked) | -45.3
11 | O=C(CNC(=S)N(CCCN1CCOCC1)Cc1cccs1)NCCN1CCOCC1 | 9.17
12 | COc1ccc(-n2c(SCC(=O)NCCCN3CCCC3=O)nnc2C(C)N2CCCCC2)cc1 (centres unmarked) | 43.4
13 | Cc1ccccc1OCc1nnc(SCC(=O)O)n1-c1ccccc1 | 14.4
14 | CC(C)(C)OC(=O)NCCCCCc1nnc(SCC(=O)Nc2cccc(Cl)c2)o1 | -50.7
15 | O=C(CN1CCN(Cc2ccc3c(c2)OCO3)CC1)Nc1ccc(N2CCOCC2)cc1 | -6.54
16 | CCOc1ccc(S(=O)(=O)n2ccnc2C)cc1 | 14.5
17 | O=C(c1cc(-c2cccc(Cl)c2)nc2ccccc12)N1CCCC1 | -40.2
18 | CCn1ncc(CN2CCCC(C(=O)Nc3cccc(-c4cc5ccccc5[nH]4)c3)C2)c1C (centres unmarked) | -56.7
19 | CCN1CCN(CC(O)COCC2COc3ccccc3O2)CC1.Cl (centres unmarked) | -4.69
20 | Cc1cc(C)c(S(=O)(=O)c2ccccc2Cl)c(=O)[nH]1 | 10.7

Row | Compound | hERG current change (%, negative = inhibition) at 10uM [%]
21 | COc1ccc(/C=N/NC(=O)c2ccoc2C)cc1CN1CCN(c2ccc(F)cc2)CC1 | -76.8
22 | CC(C)OC(=O)C(C#N)c1nc2ccccc2nc1N1CCN(Cc2ccccc2)CC1 (centres unmarked) | -18.6
23 | CN1CCN(c2ccc(S(=O)(=O)N3CCCCC3)cc2[N+](=O)[O-])CC1 | -48
24 | Cc1ccc2nc(SCC(=O)N3CCCC3)nc(=O)n2c1 | -0.651
25 | CC(C)Cc1ccc(CN2CCCC(NC(=O)CCCN3CCCC3=O)C2)cc1 (centres unmarked) | -25.8
26 | CCc1cccc(C)c1NC(=O)COC(=O)c1ccc2c(c1)S(=O)(=O)c1ccccc1C2=O | -0.0165
27 | Cc1cccc(CSc2nnc([C@@H]3CCCN3C(=O)OC(C)(C)C)o2)c1 | 4.85
28 | C=CCNc1nc(Nc2ccc([N+](=O)[O-])cc2)nc(N2CCCC2)n1 | -23.8
29 | CCN1CCN(Cc2cc(C(C)(C)C)c(O)c(C(C)(C)C)c2)CC1 | -26.5
30 | CCOc1cc(C(=O)N/N=C(\C)Cc2ccc(OC)cc2)cc(OCC)c1OCC | -3.15
31 | COc1ccccc1NS(=O)(=O)c1ccc(O)c(C(=O)OCC(=O)c2ccc(Cl)cc2Cl)c1 | 23.4
32 | CCN1C(=O)C2C(c3ccc(O)c(OC)c3)NC(C)(C(=O)OC)C2C1=O (centres unmarked) | 12.1
33 | CCN1CCCC1CNC(=O)c1cc2cc(F)ccc2[nH]1 (centres unmarked) | -73.3
34 | O=C(CSc1nc2ccccc2[nH]1)Nc1ccc(N2CCOCC2)cc1 | 8.65
35 | Cc1cc(NC(=O)CCN2CCC(C(N)=O)CC2)ccc1Br | -26.7
36 | Cc1ccccc1OCC(=O)NCCc1nc2ccccc2[nH]1 | -9.27
37 | O=C(CCc1ccccc1)NNC(=O)Nc1ccccc1 | 1.26
38 | CCCN1C2CCCC1CC(NC(=O)c1ccccc1)C2 (centres unmarked) | -18.9
39 | Cc1ccc(C2=NCCn3c2c2ccc([N+](=O)[O-])cc2[n+]3[O-])cc1 | -7.51
40 | Cc1ccc2oc(C(=O)N(Cc3ccc(N(C)C)cc3)CC3CCCO3)c(C)c2c1 (centres unmarked) | -14.8

Row | Compound | hERG current change (%, negative = inhibition) at 10uM [%]
41 | C=CCN(c1ccccc1)S(=O)(=O)c1cccc(C(=O)NCC(c2ccccc2OC)N2CCCC2)c1 (centres unmarked) | -70.5
42 | Cc1cc(C)nc(N(C#N)CC(=O)c2ccccc2)n1 | -42.9
43 | CCOC(=O)N1N=C(c2ccccc2)CC1(O)C(C)(F)F (centres unmarked) | 12.1
44 | COCCCNC(=O)CSc1ccc(Cl)cc1 | 2.32
45 | Cc1ccc(OCC(=O)Nc2cc(S(=O)(=O)N3CCCCC3)ccc2N2CCN(C)CC2)c(C)c1 | -57.7
46 | Cc1ccc2nc(-c3ccc(-c4ccccn4)s3)cn2c1 | -1.76
47 | N#CCCN1CCN(C(=S)c2ccc(-c3ccc(Cl)cc3)o2)CC1 | -55.8
48 | CCc1nc(N2CCN(C(C)=O)CC2)c(C#N)c2c1COC(C)(C)C2 | -0.704
49 | O=C(NCc1ccco1)c1cccc(S(=O)(=O)N2CCOCC2)c1 | -4.97
50 | Cc1occc1-c1nnc(SCC(=O)Nc2ccccc2)n1CCc1ccccc1 | -67
51 | COc1ccc(Cn2c(CCC(=O)Nc3ccccc3OC)nc3cccnc32)cc1 | -3.79
52 | CCc1ccc(N2CC(C(=O)OCC(=O)Nc3ccc([N+](=O)[O-])cc3)CC2=O)cc1 (centres unmarked) | -36.9
53 | Cc1ccc(SCCNS(=O)(=O)c2ccc3c(c2)OCCO3)cc1 | 2.17
54 | CCN1CCN(CCNC(=O)Cn2c(=O)c3cccn3c3ccc(F)cc32)CC1 | -2.61
55 | C/C(=N\OCC(=O)Nn1c(C)nc2ccccc2c1=O)c1ccccc1 | -13.8
56 | COc1ccc(CN2CC3CC(C2)c2cccc(=O)n2C3)cc1OC (centres unmarked) | -5.24
57 | OCC1CCCN(c2ncnc3scc(-c4ccccc4)c23)C1 (centres unmarked) | 3.73
58 | Cc1ccc(C)c(S(=O)(=O)N2CCN(C(=O)Nc3ccccc3)CC2)c1 | -26.1
59 | CN(CC(=O)Nc1cccc(F)c1)C(=O)c1ccc(NC2CC2)c([N+](=O)[O-])c1 | -68.5
